Measured values: PubChem BioAssay AID1347418 (Sanford-Burnham Center for Chemical Genomics, 2020)
The whole screen tested about 1,300 compounds, of which about 750 (58%) were called active. Some of the results follow.

Target: Sulfhydryl oxidase 1 (Homo sapiens) (UniProt O00391)
Experiment: QSOX1 enzyme inhibitors, primary screen, biochemical, ROS-Glo H2O2 luminescence, HTS (AID 1347418)
Conditions: recombinant QSOX1, ROS-Glo H2O2 luminescence; at 12.5 µM; stronger effect = higher value; active = any value above zero

Sulfhydryl oxidase 1 (Homo sapiens), sequence (O00391 whole entry, looked up): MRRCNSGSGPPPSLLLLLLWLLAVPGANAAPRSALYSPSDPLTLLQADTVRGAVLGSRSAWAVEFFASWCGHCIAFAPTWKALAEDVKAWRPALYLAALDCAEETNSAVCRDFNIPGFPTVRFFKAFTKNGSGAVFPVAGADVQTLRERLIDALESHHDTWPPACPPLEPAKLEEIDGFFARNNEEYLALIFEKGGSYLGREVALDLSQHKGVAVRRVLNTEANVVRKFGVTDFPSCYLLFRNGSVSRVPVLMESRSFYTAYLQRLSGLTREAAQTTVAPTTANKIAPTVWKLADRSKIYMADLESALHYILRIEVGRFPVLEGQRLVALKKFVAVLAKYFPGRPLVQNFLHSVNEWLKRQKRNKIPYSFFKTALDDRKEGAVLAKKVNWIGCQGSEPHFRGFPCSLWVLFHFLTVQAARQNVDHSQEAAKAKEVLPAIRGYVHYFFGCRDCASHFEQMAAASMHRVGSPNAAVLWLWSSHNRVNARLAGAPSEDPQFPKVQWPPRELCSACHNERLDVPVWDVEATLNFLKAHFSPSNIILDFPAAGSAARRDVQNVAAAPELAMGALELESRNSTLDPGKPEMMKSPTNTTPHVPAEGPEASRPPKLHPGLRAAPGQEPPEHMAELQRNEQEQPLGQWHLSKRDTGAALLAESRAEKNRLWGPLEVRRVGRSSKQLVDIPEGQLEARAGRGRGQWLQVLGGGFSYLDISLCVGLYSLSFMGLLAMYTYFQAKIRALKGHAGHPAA

inhibition, inactive:
CCC(C)N(C)C(=O)c1cc2ccccc2c(-c2ccccc2Cl)n1 (configuration not stated) -1.2%
CCN1CCCC1CNC(=O)c1cc(S(=O)(=O)CC)c(N)cc1OC (configuration not stated) -1%
CN(C)CCOC(=O)COc1ccc(Cl)cc1 -2.9%
NC(=O)c1cc[n+](CC2=C(C(=O)O)N3C(=O)[C@@H](NC(=O)[C@@H](c4ccccc4)S(=O)(=O)[O-])[C@H]3SC2)cc1 -1%
COc1cc(OC)c(/C=C2/C(=O)Nc3ccccc32)c(OC)c1 -8.1%
COCC(=O)O[C@]1(CCN(C)CCCc2nc3ccccc3[nH]2)CCc2cc(F)ccc2[C@@H]1C(C)C -5.7%
Cc1ccc2nc(CN(CCN(Cc3nc4ccc(C)cc4[nH]3)Cc3nc4ccc(C)cc4[nH]3)Cc3nc4ccc(C)cc4[nH]3)[nH]c2c1 -0.7%
CCCC1O[C@@H]2C[C@H]3[C@@H]4CCC5=CC(=O)C=C[C@]5(C)[C@H]4[C@@H](O)C[C@]3(C)[C@]2(C(=O)CO)O1 (some centres not stated) -0.8%
CC1=C(CC(=O)O)c2cc(F)ccc2/C1=C\c1ccc(S(C)=O)cc1 (configuration not stated) -0.4%
N[C@@H](Cn1ccc(=O)c(O)c1)C(=O)O -3.8%
Nc1ncnc2c1ncn2[C@@H]1O[C@H](COP(=O)(O)CP(=O)(O)OP(=O)(O)O)[C@H](O)C1O (some centres not stated) -6.5%
CC(C)NCC(O)c1ccc(NS(C)(=O)=O)cc1 (configuration not stated) -5.9%
Cc1cc(Cn2cnc3c2C[C@@H](C(=O)O)N(C(=O)C(c2ccccc2)c2ccccc2)C3)ccc1N 0%
CNCCCC1c2ccccc2C=Cc2ccccc21 -4.7%
OC[C@H]1O[C@H](n2cnc3c(N[C@H]4CCC[C@@H]4O)ncnc32)[C@H](O)[C@@H]1O -1.9%
COc1ccc(NC=O)c(C(=O)CCNC(C)=O)c1 -0.8%
Nc1ncnc2c1ncn2[C@@H]1O[C@H](CO)[C@H](O)C1O (some centres not stated) -0.5%
CSc1ccc(C(=O)c2[nH]c(=O)[nH]c2C)cc1 -1.7%
N[C@H]1CONC1=O -12.9%
CCN(CC)CCNC(=O)c1ccc(NS(C)(=O)=O)cc1 -0.3%
c1cnc(N2CCN(Cc3ccc4c(c3)OCO4)CC2)nc1 -0.2%
NC1C=CC=C(C(=O)O)C1 (configuration not stated) -2.2%
CCCCCCCCCCCCCCCCCCNC(=O)OCC(COP(=O)([O-])OCC[n+]1ccsc1)OC (configuration not stated) -4.6%
CCN(CC)CCCC(C)Nc1ccnc2cc(Cl)ccc12 (configuration not stated) -4.9%
O=c1c(-c2ccc(O)cc2)coc2cc(O)cc(O)c12 -5.9%
CC1(C)CCC=[N+]1[O-] -1.5%
CC1CCN(CC[C@H]2CCCN2S(=O)(=O)c2cccc(O)c2)CC1 -3.7%
N[C@@H](CS(=O)O)C(=O)O -2.6%
COc1cc2nc(N3CCN(C(=O)c4ccco4)CC3)nc(N)c2cc1OC -0.3%
O[Si](CCCN1CCCCC1)(c1ccc(F)cc1)C1CCCCC1 (configuration not stated) -3.8%
CN1CCN(C2Cc3ccccc3Sc3ccc(Cl)cc32)CC1 (configuration not stated) -2.3%
CCCCN1CCC(n2c(=O)[nH]c3ccccc32)CC1 -1.6%
COC(=O)C1=CO[C@@H](O)[C@@H]2C(CO)=CC[C@H]12 -3.2%
C1CCC(N=C(NC23CC4CC(CC(C4)C2)C3)N2CCOCC2)CC1 -2.2%
O=C(O)CN(CCN(CC(=O)O)CC(=O)O)CCN(CC(=O)O)CC(=O)O -5%
C=C1C[C@@]23CC[C@H]4[C@@](C)(CCC[C@@]4(C)C(=O)O)[C@@H]2CC[C@]1(O)C3 -3.8%
CC(=O)OCC(=O)[C@@]1(O)CC[C@H]2[C@@H]3CCC4=CC(=O)CC[C@]4(C)[C@H]3C(=O)C[C@@]21C -7.3%
CCN(c1nc(N)c(C(=O)N=C(N)N)nc1Cl)C(C)C -3.8%
OCc1ccc(-c2nn(Cc3ccccc3)c3ccccc23)o1 -2.6%
CC(C)C(=O)c1c(C(C)C)nn2ccccc12 -4.2%

inhibition, active:
Cc1ccc2c(c1)C(N1CCN(C)CC1)=Nc1cccnc1N2 15.5%
Oc1ccc(-c2nc(-c3ccc(F)cc3)c(-c3ccncc3)[nH]2)cc1 31.8%
CN1Cc2sccc2C(c2ccc(O)c(O)c2)C1 (configuration not stated) 23.4%
O=C(Nc1ccc([N+](=O)[O-])cc1Cl)c1cc(Cl)ccc1O 8%
Cc1nc2sccn2c(=O)c1CCN1CCC(=C(c2ccccc2)c2ccc(F)cc2)CC1 1.2%
COc1cc2nc(N3CCN(C(=O)C4CCCO4)CC3)nc(N)c2cc1OC (configuration not stated) 0.3%
CC(C)ON([C@@H](C(=O)NO)C(C)C)S(=O)(=O)c1ccc(-c2ccccc2)cc1 8.9%
CC(C)(C)c1ccc(S(=O)(=O)/C=C/C#N)cc1 1.2%
COc1ccc(CCN(C)CCCC(C#N)(c2cc(OC)c(OC)c(OC)c2)C(C)C)cc1OC (configuration not stated) 4%
Nc1ncnc2c1ncn2[C@@H]1O[C@H](COP(=O)(O)OP(=O)(O)OP(=O)(O)OP(=O)(O)OC[C@@H]2O[C@H](n3cnc4c(N)ncnc43)C(O)[C@@H]2O)[C@H](O)C1O (some centres not stated) 3.7%
CCOC(=O)[C@H](CCc1ccccc1)N[C@@H](C)C(=O)N1[C@H](C(=O)O)C[C@H]2CCCC[C@@H]21 2.6%
CCC(=O)c1ccc2c(c1)N(CCCN(C)C)c1ccccc1S2 20.9%
NC(N)=N[C@@H](CCC(=O)O)C(=O)O 0.9%
CC(C)(C)c1cc(/C=C(\C#N)C(N)=S)cc(C(C)(C)C)c1O 37.7%
Cc1cc2c(cc1Cl)N(C(=O)Nc1ccc(Oc3cccnc3C)nc1)CC2 1.2%
CC(=O)NNC(=O)N1Cc2ccccc2Oc2ccc(Cl)cc21 2.6%
CN(C)CCCN1c2ccccc2CCc2ccc(Cl)cc21 2.6%
COc1cc2c(c(OC)c1OC)-c1ccc(OC)c(=O)cc1[C@@H](NC(C)=O)CC2 1.3%
CN(C)c1nc2c(Br)c(Br)c(Br)c(Br)c2[nH]1 7%
O=c1ccc2ccc(O)c(O)c2o1 31.6%
CCNC(=O)[C@H]1O[C@@H](n2cnc3c(N)nc(NCCc4ccc(CCC(=O)O)cc4)nc32)C(O)[C@H]1O (some centres not stated) 1.5%
CCN1/C(=C/C(C)=O)Sc2ccc(OC)cc21 10.3%
COc1ccccc1N1CCN(CCCNc2c(C)c(=O)n(C)c(=O)n2C)CC1 7.4%
COc1ccccc1CNCCCCCCNCCCCCCCCNCCCCCCCNc1ccccc1OC 1.8%
CNCC[C@H](Oc1ccc(C(F)(F)F)cc1)c1ccccc1 11.2%
C=CCN1CCc2cc(O)c(O)cc2C(c2ccccc2)C1 (configuration not stated) 18%
c1ccc2nc(C3=NCCN3)ccc2c1 0.1%
NC(N)=NCc1cccc(I)c1 3.9%
Cc1cnc(NC(=O)C2=C(O)c3ccccc3S(=O)(=O)N2C)s1 5.4%
OC(CN1CCN(c2cccc(Cl)c2)CC1)C(c1ccccc1)c1ccccc1 (configuration not stated) 5.1%
C#CCCN 0.1%
CCCCCC(O)c1cccc(OCc2ccc3ccccc3n2)c1 (configuration not stated) 2.8%
CCCN(CCC)CCc1cccc2c1CC(=O)N2 1.5%
COc1cccc(OC)c1OCCNCC1COc2ccccc2O1 (configuration not stated) 1.9%
COc1ccc(/C=C/C(=O)Nc2ccccc2C(=O)O)cc1OC 23.4%
CN1[C@@H](CC(=O)c2ccccc2)CCC[C@H]1C[C@H](O)c1ccccc1 4.3%
CC[C@@H](CO)Nc1nc(NCc2ccccc2)c2ncn(C(C)C)c2n1 6.3%
Oc1ccc(C2CNCCc3c2cc(O)c(O)c3Cl)cc1 (configuration not stated) 30%
CCCC[C@@]1(C2CCCC2)Cc2cc(OCC(=O)O)c(Cl)c(Cl)c2C1=O 4.2%
Oc1ccccc1O 5.6%
Cc1cc(C(C)(C)C)cc(C)c1CC1=NCCN1 3.9%
CC(C)NC[C@H](O)c1ccc(O)c(O)c1 1.4%
C1COC(NC(C2CC2)C2CC2)=N1 0.6%
O=C1O/C(=C/Br)CCC1c1cccc2ccccc12 (configuration not stated) 2.5%
CN=C(NC#N)NCCSCc1nc[nH]c1C 3.1%
C[C@]12CCC(=O)C=C1CC[C@@H]1[C@@H]2C(=O)C[C@@]2(C)[C@H]1CC[C@]2(O)C(=O)CO 4.5%
C[C@]12C[C@H](O)[C@H]3[C@@H](CCC4=CC(=O)CC[C@@]43C)[C@@H]1CC[C@@H]2C(=O)CO 1%
CC(C)C[C@H](NC(=O)C1OC1C(=O)O)C(=O)NCCCCN=C(N)N (some centres not stated) 10.1%
CC12CC3CC(C)(C1)CC(N)(C3)C2 3.5%
O=[N+]([O-])c1cccc2c(Br)[nH]nc12 5.3%
OCCN1CCN(CC/C=C2/c3ccccc3Sc3ccc(C(F)(F)F)cc32)CC1 0.6%
Nc1ccc(N2C(=O)c3ccccc3C2=O)c(Cl)c1 10.7%
CCOC(=O)C1=C(C)NC(C)=C(C(=O)OC)C1c1cccc(Cl)c1Cl (configuration not stated) 3%
Oc1cc2c(c(Cl)c1O)CCNCC2c1ccccc1 (configuration not stated) 24.1%
CC(C)c1cccc(C(C)C)c1N1C(=O)c2ccc(O)cc2C1=O 0.3%
Cn1c(=O)c2[nH]cnc2n(C)c1=O 2.2%
NC(N)=NC(N)=Nc1cccc(Cl)c1 9.6%
